The source of these data is publication PMC3218832.

Assay in all cases: protein binding microarray; high values mean tight binding
Settings in all cases: dsDNA, one strand shown

Test [1] has as its target RELARELA (p65 homodimer) (Homo sapiens, UniProt Q04206 1-307).
Test [2] deals with p50p50 homodimer (Homo sapiens, UniProt P19838 7-356).
Test [3] has as its target T1, p52p52 homodimer (Homo sapiens, UniProt Q00653 4-332).
T1 sequence: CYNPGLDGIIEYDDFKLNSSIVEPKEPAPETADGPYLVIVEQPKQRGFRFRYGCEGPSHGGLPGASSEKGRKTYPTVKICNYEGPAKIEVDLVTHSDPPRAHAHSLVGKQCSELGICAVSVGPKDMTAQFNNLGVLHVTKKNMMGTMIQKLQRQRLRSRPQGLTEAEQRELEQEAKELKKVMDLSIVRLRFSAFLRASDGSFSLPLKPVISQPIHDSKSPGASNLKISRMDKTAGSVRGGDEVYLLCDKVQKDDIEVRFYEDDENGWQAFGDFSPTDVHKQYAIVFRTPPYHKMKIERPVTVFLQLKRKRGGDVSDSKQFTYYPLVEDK

Test [4] deals with RELA (p65) subunit of heterodimer;p50 subunit (Homo sapiens;Homo sapiens, UniProt Q04206;P19838 1-307;7-356).
For test [5], the target named is RELA (p65) subunit of heterodimer;p52 subunit (Homo sapiens;Homo sapiens, UniProt Q04206;Q00653 1-307;4-332).
Test [6] deals with RELB subunit;p50 subunit (Homo sapiens;Homo sapiens, UniProt Q01201;P19838 120-401;7-356).
The target in test [7] is T2, RELB subunit;p52 subunit (Homo sapiens;Homo sapiens, UniProt Q01201;Q00653 120-401;4-332).
T2 sequence 1: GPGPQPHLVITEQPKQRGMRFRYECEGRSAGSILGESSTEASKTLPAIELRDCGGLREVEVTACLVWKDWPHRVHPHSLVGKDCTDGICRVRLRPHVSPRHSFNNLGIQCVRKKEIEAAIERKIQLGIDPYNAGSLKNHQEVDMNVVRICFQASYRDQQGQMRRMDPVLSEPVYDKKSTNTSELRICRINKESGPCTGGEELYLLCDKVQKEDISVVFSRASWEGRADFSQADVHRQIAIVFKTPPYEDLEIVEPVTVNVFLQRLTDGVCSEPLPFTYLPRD
T2 sequence 2: T1 sequence

Test [8] has as its target C-Rel subunit;p50 subunit (Homo sapiens;Homo sapiens, UniProt Q04864;P19838 1-285;7-356).
For test [9], the target named is T3, C-Rel subunit;p52 subunit (Homo sapiens;Homo sapiens, UniProt Q04864;Q00653 1-285;4-332).
T3 sequence 1: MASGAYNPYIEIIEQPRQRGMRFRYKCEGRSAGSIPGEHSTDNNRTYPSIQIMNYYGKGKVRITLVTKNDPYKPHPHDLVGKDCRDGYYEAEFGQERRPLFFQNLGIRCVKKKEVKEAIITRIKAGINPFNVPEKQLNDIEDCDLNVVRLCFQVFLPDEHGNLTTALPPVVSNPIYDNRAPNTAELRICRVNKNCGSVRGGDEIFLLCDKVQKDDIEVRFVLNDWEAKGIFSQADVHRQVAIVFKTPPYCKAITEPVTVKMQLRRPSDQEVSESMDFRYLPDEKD
T3 sequence 2: T1 sequence

Chain of RELARELA (p65 homodimer) (Q04206 1-307): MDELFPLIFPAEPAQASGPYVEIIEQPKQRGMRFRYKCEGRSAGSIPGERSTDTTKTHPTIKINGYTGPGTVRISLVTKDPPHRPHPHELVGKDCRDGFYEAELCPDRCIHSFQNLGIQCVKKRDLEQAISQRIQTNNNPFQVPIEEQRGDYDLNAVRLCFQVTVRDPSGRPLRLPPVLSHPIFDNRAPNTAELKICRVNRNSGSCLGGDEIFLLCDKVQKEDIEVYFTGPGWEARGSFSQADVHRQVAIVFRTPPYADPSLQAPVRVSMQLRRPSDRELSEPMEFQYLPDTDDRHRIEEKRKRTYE
Chain of RELA (p65) subunit of heterodimer;p50 subunit (Q04206 1-307, chain 1 of 2): as the sequence (Q04206 1-307) above
Chain of RELA (p65) subunit of heterodimer;p50 subunit (P19838 7-356, chain 2 of 2): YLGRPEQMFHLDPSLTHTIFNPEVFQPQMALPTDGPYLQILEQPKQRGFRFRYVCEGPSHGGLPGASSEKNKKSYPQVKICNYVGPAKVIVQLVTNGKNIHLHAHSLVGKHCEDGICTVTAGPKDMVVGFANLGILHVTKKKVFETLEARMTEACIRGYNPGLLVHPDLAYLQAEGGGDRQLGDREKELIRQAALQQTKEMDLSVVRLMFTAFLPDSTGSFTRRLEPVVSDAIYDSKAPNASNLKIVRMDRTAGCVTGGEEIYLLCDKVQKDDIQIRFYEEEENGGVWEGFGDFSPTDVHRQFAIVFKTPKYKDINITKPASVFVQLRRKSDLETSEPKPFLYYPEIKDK
Chain of p50p50 homodimer (P19838 7-356): as the sequence (P19838 7-356, chain 2 of 2) above

With CAATAGCCCCT, the binding signal in test [1] was -0.581 z-score; in test [2], 1.17 z-score; in test [3], 0.673 z-score; in [4], 0.506 z-score; in [5], 0.808 z-score; in test [6] it was 0.574 z-score. Also, the binding signal in test [7] was 0.89 z-score; in test [8], 0.189 z-score; in [9] it was 0.555 z-score.
For the sequence AGGTAAACCCC, the binding signal in [1] stood at 1.17 z-score; in [2], 0.722 z-score; in [3], 2.16 z-score; in test [4], 1.25 z-score; in test [5] it was 1.68 z-score; in test [6], 0.79 z-score. In addition, the binding signal amounted to 1.51 z-score in test [7], 0.88 z-score in test [8] and 2.02 z-score in test [9].
As for CGGGGCATCCT, the binding signal in test [1] is -0.458 z-score; in test [2], 0.212 z-score; in [3] it was 0.516 z-score; in test [4], 0.0241 z-score; in [5] it was 0.306 z-score; in test [6], 0.179 z-score. Besides, the binding signal in [7] came out at 0.34 z-score; in [8] it was 0.188 z-score; in [9], 0.458 z-score.
Consider GGAGATATCCT, for which the binding signal in test [1] was -0.481 z-score; in test [2] it was -1.23 z-score; in test [3], -0.703 z-score; in [4] it was -0.874 z-score; in [5], -0.798 z-score; in [6], -1.04 z-score. The binding signal in [7] is -0.872 z-score; in [8], -1.35 z-score; in [9] it was -0.82 z-score.
For AGAATGTTCCT, the binding signal in [1] is 0.037 z-score; in [2], -1.47 z-score; in test [3] it was -0.491 z-score; in test [4], -0.64 z-score; in [5] it was -0.735 z-score; in [6] it was -0.963 z-score. For the same sequence, the figures for the binding signal in test [7], in [8] and in test [9] were -0.948 z-score, -1.17 z-score and -0.63 z-score, respectively.
For the sequence AAGTGAACCCT, the binding signal in test [1] was -0.647 z-score; in test [2] it was -1.09 z-score; in [3], -0.646 z-score; in [4], -0.987 z-score; in test [5] it was -0.763 z-score; in test [6], -0.923 z-score. Also, the binding signal in test [7] is -0.758 z-score; in test [8], -1.27 z-score; in [9] it was -0.88 z-score.
For CGGTAAACCCT, the binding signal in test [1] is 0.285 z-score; in test [2], -0.188 z-score; in test [3], 0.217 z-score; in test [4], -0.158 z-score; in test [5], 0.0419 z-score; in test [6] it was -0.151 z-score. Also, the binding signal was -0.0534 z-score in test [7], -0.122 z-score in test [8] and 0.186 z-score in test [9].
As for CGAGTTGCCCC, the binding signal in test [1] is 0.677 z-score; in [2], 0.0517 z-score; in [3] it was -0.0293 z-score; in test [4], 0.542 z-score; in test [5] it was 0.31 z-score; in test [6] it was 0.428 z-score. The binding signal in test [7] worked out at 0.407 z-score; in [8], 0.855 z-score; in test [9], 0.564 z-score.
As for CAATACGCCCC, the binding signal in test [1] is 0.0573 z-score; in [2], 0.196 z-score; in test [3], 0.145 z-score; in test [4] it was 0.039 z-score; in [5] it was 0.0537 z-score; in [6] it was 0.204 z-score. Further, the values for the binding signal in test [7], in [8] and in [9] were 0.503 z-score, 0.297 z-score and 0.13 z-score, respectively.
Take GAATACATCCT: the binding signal was -0.313 z-score in [1]; -0.946 z-score in test [2]; -0.677 z-score in test [3]; -0.816 z-score in test [4]; -0.805 z-score in test [5]; -0.977 z-score in [6]. Also, the binding signal was -0.824 z-score in test [7], -1.36 z-score in [8] and -0.87 z-score in test [9].
Regarding GAGTGACTCCC, the binding signal in test [1] is -0.623 z-score; in test [2], -0.849 z-score; in test [3] it was -0.413 z-score; in test [4], -0.796 z-score; in [5], -0.812 z-score; in test [6], -0.601 z-score. Further, the binding signal was -0.827 z-score in test [7], -0.837 z-score in test [8] and -0.832 z-score in [9].
Take GGGTGGGCCCT: the binding signal is 0.392 z-score in test [1]; -0.139 z-score in [2]; -0.133 z-score in [3]; -0.0704 z-score in test [4]; -0.184 z-score in test [5]; -0.392 z-score in [6]. Also, the results for the binding signal in [7], in [8] and in test [9] were -0.318 z-score, -0.304 z-score and 0.357 z-score, respectively.
Consider AGATGAACCCC, for which the binding signal in [1] is -0.232 z-score; in test [2] it was -0.284 z-score; in [3], -0.287 z-score; in test [4], -0.402 z-score; in test [5], -0.342 z-score; in [6] it was -0.255 z-score. Further, the binding signal was -0.0728 z-score in [7], -0.464 z-score in test [8] and -0.256 z-score in test [9].
Turning to AAGTGGGCCCT, the binding signal in [1] was -0.584 z-score; in test [2], -0.904 z-score; in test [3], -0.603 z-score; in [4] it was -0.886 z-score; in [5], -0.714 z-score; in test [6], -0.762 z-score. Besides, the binding signal in test [7] was -0.527 z-score; in test [8], -1.25 z-score; in test [9], -0.634 z-score.
For the sequence GGATATGCCCT, the binding signal in [1] is 0.304 z-score; in [2] it was -1.18 z-score; in test [3], -0.574 z-score; in test [4] it was -0.276 z-score; in test [5], -0.49 z-score; in test [6], -0.93 z-score. The binding signal was -0.689 z-score in test [7], -0.384 z-score in test [8] and -0.294 z-score in [9].
Turning to AGATAAGTCCC, the binding signal in test [1] amounted to 0.485 z-score; in test [2], 1.11 z-score; in test [3], 0.806 z-score; in test [4], 1.13 z-score; in test [5], 0.806 z-score; in test [6] it was 1.2 z-score. Also, the binding signal was determined as 0.954 z-score in test [7], 0.899 z-score in test [8] and 0.335 z-score in [9].
For the sequence AAAAGCACCCC, the binding signal is -0.281 z-score in test [1]; 0.833 z-score in [2]; 0.946 z-score in test [3]; 0.86 z-score in test [4]; 1.12 z-score in [5]; 0.711 z-score in [6]. Moreover, the results for the binding signal in test [7], in test [8] and in test [9] were 0.952 z-score, 0.423 z-score and 0.69 z-score, respectively.
As for GGATGAACCCT, the binding signal in test [1] was -0.273 z-score; in test [2], -1.25 z-score; in test [3] it was -0.595 z-score; in test [4], -0.588 z-score; in test [5] it was -0.76 z-score; in test [6], -0.936 z-score. The binding signal in test [7] was -0.814 z-score; in test [8], -1.23 z-score; in test [9], -0.571 z-score.
As for GGGGATTCCCT, the binding signal in test [1] was 3.57 z-score; in test [2], 1.37 z-score; in [3], 3.18 z-score; in test [4], 2.6 z-score; in [5], 3.05 z-score; in test [6] it was 2.45 z-score. Moreover, the binding signal stood at 2.75 z-score in [7], 2.76 z-score in test [8] and 3.46 z-score in [9].
On to CAATACTTCCT, for which the binding signal was -0.118 z-score in test [1]; -1.09 z-score in [2]; -0.562 z-score in test [3]; -0.687 z-score in [4]; -0.787 z-score in test [5]; -1.04 z-score in [6]. Also, the figures for the binding signal in test [7], in test [8] and in [9] were -0.781 z-score, -0.77 z-score and -0.829 z-score, respectively.
GGGTTCCTCCT: the binding signal is -0.196 z-score in test [1]; -1.42 z-score in test [2]; -0.584 z-score in test [3]; -0.636 z-score in [4]; -0.6 z-score in [5]; -0.937 z-score in test [6]. Moreover, the binding signal was -0.638 z-score in [7], -0.934 z-score in test [8] and -0.467 z-score in [9].
